Rows were chosen to be rich in hits. Some 3.5% of all compounds tested hit in one or more screens of this group.
GPR151 activ – activates the human receptor GPR151; AID 1508602; activation, % at 11.2 µM; 650,000 compounds, 1% hits; PathHunter beta-arrestin GPR151 cells, luminescence; in the data active means activation above about 4.9%;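 further: 0% = median of compound wells and 100% = cells with positive control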
FBW7 activator – activators of human E3 ligase FBW7; 650,000 compounds, 0.13% hits; normalized activity (activation), % at 26.1 µM; AlphaScreen FBW7–phospho-cyclin E peptide binding, activator screen; in the data active means normalized activity above about 1.9%;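 further: purified mutant Fbw7 with reduced substrate affinity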
TEAD-YAP inh – TEAD-YAP interaction inhibition | 640,000 compounds, 1.4% hits | AID 1259422 | HEK-TIYL cells, TEAD-Gal4/YAP UAS-luciferase luminescence | inhibition, % at 9.12 µM; in the data active means inhibition above about 32%;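 further: 0% = median of test compound wells and 100% = reference inhibitor wells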
MITF primary – inhibitors of human MITF; O75030; AlphaScreen MITF homodimerization, bead proximity signal; inhibition, % at 2.6 µM; 650,000 compounds, 0.91% hits; in the data active means inhibition above about 50%;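 further: 0% = vehicle wells with protein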
Target sequence (O75030 whole entry, looked up): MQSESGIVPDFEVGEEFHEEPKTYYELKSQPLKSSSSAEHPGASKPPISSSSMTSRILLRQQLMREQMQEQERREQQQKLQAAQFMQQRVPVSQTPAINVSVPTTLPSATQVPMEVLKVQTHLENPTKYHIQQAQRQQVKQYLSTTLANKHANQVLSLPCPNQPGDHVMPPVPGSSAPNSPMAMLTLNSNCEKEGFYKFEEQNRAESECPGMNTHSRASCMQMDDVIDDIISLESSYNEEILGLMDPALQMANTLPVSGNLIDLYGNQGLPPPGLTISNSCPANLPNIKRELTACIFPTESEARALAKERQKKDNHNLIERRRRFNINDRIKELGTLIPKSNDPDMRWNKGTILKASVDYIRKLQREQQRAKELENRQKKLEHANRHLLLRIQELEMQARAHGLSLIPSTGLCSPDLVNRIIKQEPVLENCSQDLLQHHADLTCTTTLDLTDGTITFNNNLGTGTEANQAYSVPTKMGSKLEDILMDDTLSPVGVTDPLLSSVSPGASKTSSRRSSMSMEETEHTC
MITF inh conf – human MITF inhibition, confirmation; shares compounds with MITF primary; AlphaScreen MITF homodimerization, biotin/His-MITF beads; inhibition, % at 2.6 µM; 4,700 compounds, 16% hits; AID 1259372;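 active means inhibition above a cutoff derived from the DMSO control wells, cut at about 28% in these data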;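 further: 0% = MITF dimer wells with DMSO only; inhibitors lower the bead chemiluminescence by keeping MITF from dimerizing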
AS interf ctr – AlphaScreen optical interference, counter-screen | 4,700 compounds, 7.6% hits | inhibition, % at 2.6 µM | shares compounds with MITF primary | LysRS AlphaScreen counterscreen, signal interference, triplicate | AID 1259376;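 active means inhibition above a cutoff derived from the DMSO control wells, cut at about 30% in these data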
An asterisk follows results filed as active; . = not tested or not shown.

SMILES	GPR151 activ	FBW7 activator	TEAD-YAP inh	MITF primary	MITF inh conf	AS interf ctr
Cc1cc(C)cc(NC(=O)CN2CCc3ccccc3C2)c1	0	0	3	69*	0	5
COc1ccc(-c2ccc(=O)n(CC(=O)Nc3cc(C)cc(C)c3)n2)cc1	0	0	-1	2	.	.
O=c1c(CN2CCN(c3ccc(F)cc3)CC2)coc2ccccc12	1	0	6	17	.	.
CC1CN(CCOc2cccc3ccccc23)CC(C)O1 (configuration not stated)	-1	0	0	58*	10	6
O=[N+]([O-])c1cccc(CN2CCN(c3ccccn3)CC2)c1	1	1	-2	51*	4	-2
COc1ccc(CN(C)C2CCN(C)CC2)c(C)c1C	0	0	-5	59*	-1	8
Cc1c(Cl)c(=O)n2c(C)c(Cl)c(=O)n12	4	0	0	-17	.	.
CC(C)CCNC(=O)C(=O)NCc1ccc(C(C)C)cc1	0	0	-5	12	.	.
CCCCC(C(=O)Nc1cccc(C)c1)N1C(=O)C2C3c4ccccc4C(c4ccccc43)C2C1=O (configuration not stated)	-1	0	-2	-6	.	.
CCCOC1CCCN(C(=O)CCc2nnc(-c3ccc(C(C)=O)s3)o2)C1 (configuration not stated)	-1	1	-20	14	.	.
CCN(CC)CCCNCc1ccc(Cl)cc1	0	0	-9	51*	-5	0
CCN(CC(=O)Nc1ccc2c(c1)OCCO2)CC(=O)Nc1ccccc1C(F)(F)F	0	0	2	89*	14	15
CC(C)CC(NC(=O)c1ccc(Cl)cc1Cl)C(=O)O (configuration not stated)	-1	0	-1	6	.	.
c1ccc(-c2noc(-c3cccc4ccccc34)n2)nc1	-5	0	29	11	.	.
CCOC(=O)C1CCN(S(=O)(=O)c2ccc(Cl)cc2OC)CC1	0	0	-6	59*	17	14
CC(=O)N1CCN(C(=O)COc2ccc(Br)cc2)CC1	-1	1	-2	53*	10	9
CCOc1ccc(-c2cn3c(CC(=O)N4CCN(c5ccccc5)CC4)csc3n2)cc1	1	0	0	55*	4	6
COc1ccc(CNC(=O)c2cn(C)nc2OC)cc1	1	0	0	-4	.	.
Cc1ccc2nc(NS(=O)(=O)c3ccc(O)c(C(=O)O)c3)sc2c1	-3	0	10	65*	26	13
O=S(=O)(c1c(F)cccc1F)N1CCN(Cn2nc(-c3ccco3)oc2=S)CC1	-3	1	1	15	.	.
Cc1onc(-c2ccccc2)c1C(=O)NC1=NCCS1	1	0	4	8	.	.
CN(CC(=O)Nc1ccc(C(N)=O)cc1)Cc1ccc(C(C)(C)C)cc1	1	0	-8	-1	.	.
CN(C)CCNCC(=O)Nc1ccc(CN2CCCCC2)cc1	0	0	3	94*	9	16
O=[N+]([O-])c1ccc(Cc2nnc(-c3ccc(Cl)cc3)o2)cc1	-1	0	7	24	.	.
CCCCn1c(=O)[nH]c(=O)c2c1nc(-c1ccc(C)c([N+](=O)[O-])c1)n2CC	0	0	-11	11	.	.
SMILES	GPR151 activ	FBW7 activator	TEAD-YAP inh	MITF primary	MITF inh conf	AS interf ctr
Cc1cc(C)nc(Nc2ccc([N+](=O)[O-])cc2)n1	3	0	-1	69*	1	14
CCOc1ccc2nc(SCC(=O)NCC3CCCO3)c(C#N)cc2c1 (configuration not stated)	-1	0	-2	6	.	.
COc1ccc(C(=O)N/N=C(/C)CC(=O)Nc2ccccn2)cc1OC	1	1	-4	60*	4	13
O=C(NCCOc1ccccc1)c1ccc(-c2ccc(N3CCOCC3)nc2)s1	-12	0	-32	80*	3	2
CCCCC1=CC2=C(c3ccco3)C(=O)C(C)(OC(=O)c3ccc(OC)cc3)C(=O)C2=CO1 (configuration not stated)	-1	0	.	21	.	.
Cc1cc(NC(=O)c2cccc([N+](=O)[O-])c2)no1	-1	1	5	30	.	.
COc1ccc(CN2CCN(Cc3ccccc3F)CC2)cc1OCc1ccccc1	-1	0	-7	80*	2	2
COc1ccc(C2C=C(c3ccc(F)cc3)Nc3ncnn32)cc1OC (configuration not stated)	0	1	12	14	.	.
COCCn1nnnc1C(c1ccc(Cl)cc1)N1CCSCC1 (configuration not stated)	0	0	-9	66*	10	12
CC(C)c1ccc(NC(=O)CNCC(c2ccccc2)N(C)C)cc1 (configuration not stated)	-1	0	2	65*	0	-1
COC(=O)C(C)NS(=O)(=O)c1ccc([N+](=O)[O-])cc1 (configuration not stated)	1	0	13	9	.	.
Cc1ccc(S(=O)(=O)/N=C2\C=CC(=O)c3ccccc32)cc1	-1	0	-9	7	.	.
CCN1C(=O)/C(=C/c2ccc(C(=O)OC)cc2)NC1=S	-1	0	1	7	.	.

Screening data deposited in PubChem BioAssay by The Scripps Research Institute Molecular Screening Center.
